Screening results: PubChem BioAssay, The Scripps Research Institute Molecular Screening Center
PPARg SRC3 recr: agonists of human PPARgamma SRC-3 coactivator recruitment | P37231 | biochemical PPARgamma/SRC-3 coactivator recruitment assay | activation, % at 8 µM | actives 0.26% (n = 200,000) | AID 731; in the data active means activation above about 23%
Target sequence (P37231 whole entry, looked up): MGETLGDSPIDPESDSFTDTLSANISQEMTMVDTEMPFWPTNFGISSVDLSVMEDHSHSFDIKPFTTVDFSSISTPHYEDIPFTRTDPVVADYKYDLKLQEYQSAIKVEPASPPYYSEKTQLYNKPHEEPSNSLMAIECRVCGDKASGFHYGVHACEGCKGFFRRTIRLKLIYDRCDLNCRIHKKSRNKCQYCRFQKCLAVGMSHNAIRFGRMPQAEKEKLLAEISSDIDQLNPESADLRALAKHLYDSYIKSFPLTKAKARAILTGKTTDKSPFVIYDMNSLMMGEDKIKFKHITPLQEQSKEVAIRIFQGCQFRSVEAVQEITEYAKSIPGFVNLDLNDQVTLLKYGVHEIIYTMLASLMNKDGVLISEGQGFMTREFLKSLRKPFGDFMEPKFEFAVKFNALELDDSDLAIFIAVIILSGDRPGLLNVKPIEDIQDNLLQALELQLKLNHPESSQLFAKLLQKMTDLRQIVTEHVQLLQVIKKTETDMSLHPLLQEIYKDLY
SRC3 TRFRET art: TR-FRET artefact, counter-screen to PPARgamma/SRC-3 agonist assay | AID 1048 | PPARgamma/SRC-3 format; stronger effect = higher value | actives 0.39% (n = 99,000) | TR-FRET ratio at 8 µM
PPARg SRC-1 ag: agonists of human PPARgamma SRC-1 coactivator recruitment; PPARgamma-SRC-1 coactivator recruitment biochemical assay; activation, % at 8 µM; actives 0.41% (n = 200,000); P37231; in the data active means activation above about 19%
PPARg SRC2 recr: agonists of SRC-2 recruitment by human PPARgamma. P37231. PPARgamma LBD-SRC-2 recruitment, biochemical. activation, % at 8 µM. actives 0.34% (n = 200,000). AID 1032; in the data active means activation above about 22%
SRC1 TRFRET art: TR-FRET artefact, counter-screen to PPARgamma/SRC-1 agonist assay; TR-FRET detection artefact counter-screen, emission ratio; stronger effect = higher value; TR-FRET ratio at 8 µM; actives 0.34% (n = 99,000); in the data active means TR-FRET ratio above about 2300
TR-FRET SRC-2 ct: flags TR-FRET format artefacts in PPARgamma SRC-2 recruitment agonist screen. AID 1049. TR-FRET ratio at 8 µM. actives 0.4% (n = 200,000). TR-FRET artefact counter-screen; stronger effect = higher value
Numbers stand for hits; n = inactive; x = not tested or not shown. Most compounds without a hit are left out; they make up all but 0.9% or so of the library. Unless noted, no stated cut-off is given here; in the data, active means TR-FRET ratio above about 2000; inactive means the rest.

SMILES | PPARg SRC3 recr | SRC3 TRFRET art | PPARg SRC-1 ag | PPARg SRC2 recr | SRC1 TRFRET art | TR-FRET SRC-2 ct
O=C(O)c1ccc(-c2ccc(/C=C3\NC(=O)N(Cc4ccc(Cl)cc4)C3=O)o2)cc1Cl | n | n | n | n | n | n
O=C(CSc1nnnn1-c1ccccc1)Nc1nsc(-c2ccc(Cl)cc2)n1 | n | 2179 | n | n | n | n
CCN(CC)CCNC(=O)c1ccc(-n2c(C)cc3c2CCCC3=O)cc1 | n | n | n | n | n | n
Cc1cc(N2CCC(C(=O)NC3CC3)CC2)nc(-c2ccccc2)n1 | n | x | n | n | x | n
CCCCC(=O)Nc1nc2ccc3nc(C)sc3c2s1 | n | x | n | n | x | 1978
Cc1nn(CCc2nc(-c3ccco3)cs2)c2[nH]c(=O)cc(C(F)(F)F)c12 | n | 2055 | n | n | n | n
CNC(=O)c1[nH]cnc1C(=O)N[C@@H](C)C(=O)OC(C)(C)C | n | n | n | n | n | n
O=C(Nc1ccccc1-c1nc2ccccc2s1)c1cccnc1 | n | n | n | n | n | 4568
CCC1(c2ccc(F)cc2)NC(=O)N(CC(=O)Nc2ccc(-c3nc4ccc(C)cc4s3)cc2)C1=O (configuration not stated) | n | 2350 | n | n | n | n
CCOC(=O)c1sc(C)c2c1NC1(CCCCC1)NC2=O | n | x | n | n | x | n
COc1ccc(Oc2nc3ccccc3n(C)c2=O)cc1 | n | x | n | n | x | n
O=C(Nc1cccc(Cl)c1)Nc1ccccc1-n1ccnc1 | n | n | n | n | n | n
O=c1[nH]c2sc3c(c2c(=O)n1Cc1ccccc1)CCC3 | n | x | n | n | x | n
CCOc1ccc(N=C2NN=C(c3cc(C)n(CC4CCCO4)c3C)CS2)cc1 (configuration not stated) | n | n | 22 | n | n | n
OCC1(Cc2ccc(Cl)cc2)CCN(Cc2ccc3nsnc3c2)CC1 | n | n | n | n | 2393 | n
CCOC(=O)c1cc(-c2ccccc2)sc1NC(=O)c1cc(OC)c(OC)c(OC)c1 | n | n | n | n | n | n
Cc1ccc(C(=O)Nc2ccc(N3CCCC3)cc2)cc1 | n | n | 22 | n | n | n
Cc1ccc(NC(=O)CSc2ncnc3ccccc23)cc1S(=O)(=O)N1CCCCCC1 | n | 2506 | n | n | n | n
CN(C(=O)COC(=O)c1ccc([N+](=O)[O-])cc1N)c1ccccc1 | n | n | n | n | n | n
Cc1nn(-c2ccccn2)c2c1-c1nc(N3CCOCC3)ncc1CC2 | n | x | 22.1 | n | x | n
O=C(NCCCCCCNC(=O)c1ccc(Br)s1)c1ccc(Br)s1 | n | x | n | n | x | 2455
CC(C)NC(=O)NC(=O)CSc1ccccc1F | 38 | 3589 | n | n | n | n
CCC1CCCCN1C(=O)COc1ccccc1NC(C)=O (configuration not stated) | n | n | n | n | n | n
CCCCNC(=O)CSc1nc2ccccc2c(=O)n1Cc1ccc2c(c1)OCO2 | n | x | n | 190 | x | 5232
FC(F)(F)c1cccc(NC(=S)NCc2ccc(Cl)cc2)c1 | n | 2072 | n | n | n | n
SMILES | PPARg SRC3 recr | SRC3 TRFRET art | PPARg SRC-1 ag | PPARg SRC2 recr | SRC1 TRFRET art | TR-FRET SRC-2 ct
Cc1ccccc1C(=O)c1cccn1CC(=O)NCCC1=CCCCC1 | n | n | n | n | 2753 | n
Cc1ccc2oc(-c3ccc(NC(=O)c4ccncc4)cc3O)nc2c1 | n | n | n | n | n | n
Cc1cc(SCC(=O)c2cc3ccccc3o2)nc2ccccc12 | n | x | n | n | x | 2575
Cc1cc2nc(-c3ccc(SCc4ccc(C#N)cc4)nc3)[nH]c2cc1C | n | x | n | n | x | 2209
CCN(CC)c1ccc2cc(-c3nc4ccccc4[nH]3)c(=O)oc2c1 | n | x | 26 | n | x | n
COc1cccc(CSc2nc3cc4c(cc3cc2C)OCCO4)c1 | n | 2784 | n | n | n | n
c1ccc(-n2ncc3c(NCc4cccs4)ncnc32)cc1 | n | 2147 | n | n | n | n
COc1ccc(OC)c(NC(=O)CSc2nnc(-c3cccnc3)s2)c1 | n | n | n | n | n | n
O=c1c2c3c(sc2ncn1/N=C/c1ccc([N+](=O)[O-])o1)CCCC3 | n | x | n | n | x | n
Fc1ccc(-c2n[nH]c(=S)n2-c2ccc3c(c2)OCCO3)cc1 | n | 2239 | n | n | 2494 | 1992
CCOCCCn1c(SCC(=O)NCc2ccc3c(c2)OCO3)nc2ccccc2c1=O | n | n | n | n | n | n
O=C(COC(=O)CNC(=O)c1ccccc1)Nc1ccc(F)c([N+](=O)[O-])c1 | n | n | n | n | n | n
COc1cc2c(cc1NC(=O)CSc1nnc(Cc3cccs3)n1C)oc1ccccc12 | n | x | n | n | x | n
O=C(CN1C(=O)c2ccccc2C1=O)Nc1ccc(-c2nc3ccccc3o2)cc1 | n | x | n | n | x | n
Cn1cc(Cl)c(-c2n[nH]c(=S)n2-c2ccc(F)cc2)n1 | n | n | n | n | 2344 | n
O=C(CSc1nc2ccccc2c(=O)n1-c1ccc(F)cc1)Nc1ccc(Cl)c(S(=O)(=O)N2CCOCC2)c1 | n | 2299 | n | n | n | 2212
COc1ccc(CC(=O)Nc2nc(-c3cc(OC)ccc3OC)cs2)cc1 | n | n | n | n | n | n
CC(C)C(Sc1nc(-c2ccccc2)cc(-c2ccccc2)c1C#N)C(=O)O (configuration not stated) | n | n | n | n | n | n
O=C(Cc1ccccc1)NCc1ccc2c(c1)OCO2 | n | x | n | n | x | n
O=C(Nc1nc(-c2ccc(S(=O)(=O)N3CCCCCC3)cc2)cs1)c1cccs1 | n | x | 22 | n | x | 2280
O=C(NCc1n[nH]c(=S)n1-c1ccc(Br)cc1)c1ccc(S(=O)(=O)N2CCCC2)cc1 | n | n | n | n | n | n
CCn1c(SCC(=O)NC2CCCCC2)nnc1-c1cccs1 | n | x | n | n | x | n
COCCn1nnnc1C(C(C)C)N1CCCC(C)C1 (configuration not stated) | n | n | n | n | n | n
Cc1ccccc1NC(C)C(=O)N/N=C/c1ccccc1OCc1cccc(Br)c1 (configuration not stated) | n | x | n | n | x | n
Cc1sc(NC(=O)Cc2ccc3c(c2)OCO3)nc1-c1ccc2c(c1)CCN2C(=O)c1ccccc1F | n | n | n | n | n | n
O=C(CSc1nc2ccccc2s1)Nc1cc(S(=O)(=O)N2CCOCC2)ccc1Cl | n | 2069 | n | n | n | n
O=C(O)c1cc(-c2ccco2)nc2ccc(Br)cc12 | n | 2104 | n | n | 2318 | 2007
O=C(CSc1ccc2nnc(-c3ccccn3)n2n1)NCc1ccc2c(c1)OCO2 | n | x | n | 28 | x | 1984
COc1ccc(C2(C)NC(=O)N(CC(=O)Nc3ccc(-c4nc5ccc(C)cc5s4)cc3)C2=O)cc1 (configuration not stated) | n | 2403 | n | n | 2469 | n
